Experimental data: PubChem BioAssay (NCATS)
Inconclusive results are not listed. Entries that show only a call come without a potency. A structure can be active in one record and inactive in another. Values without a mark were called inactive. Calls of active or inactive are those of the source. Calls follow the shape of the dose curve; as a rule, active = well fitted curve in the direction sought with a large enough effect; inconclusive = small, poorly fitted or top-dose-only effect, or another doubt; inactive = no such curve, though single readings can be large; an effect the other way counts as inactive or inconclusive.

How the values were obtained:
[1] = tested on: CRL-7250; assay: Cytotoxic Profiling of Annotated Libraries Using Quantitative High-Throughput Screening (AID 1296008); details: Five cell lines viability, CellTiter-Glo ATP luminescence, 48-72 h; max response: stronger effect = lower value; also: nearly all actives have a fitted effect of over 60% in size; also: potency is read from the fitted curve at half-maximal effect
Procedure, shortened: (§1)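 Cells exposed to compounds for 48 or 72 hr at 37 degrees Celsius. Viability read as ATP-coupled luminescence with CellTiter-Glo after 10 min at room temperature.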

[2] = tested on: HEK293; assay: as above; details: Five cell lines viability, CellTiter-Glo ATP luminescence, 48-72 h; max response: stronger effect = lower value
Procedure, shortened: as §1

[3] = tested on: HaCat; assay: as above; details: Five cell lines viability, CellTiter-Glo ATP luminescence, 48-72 h; max response: stronger effect = lower value
Procedure, shortened: as §1

[4] = tested on: KB-3-1; assay: as above; details: Five cell lines viability, CellTiter-Glo ATP luminescence, 48-72 h; max response: stronger effect = lower value
Procedure, shortened: as §1

[5] = tested on: NIH3T3; assay: as above; details: Five cell lines viability, CellTiter-Glo ATP luminescence, 48-72 h; max response: stronger effect = lower value
Procedure, shortened: as §1

[6] = tested on: HACAT; assay: qHTS assay to identify novel small-molecules to repurpose for Merkel cell carcinoma treatment (AID 1296009); details: MCC and control cell lines, CellTiter-Glo viability, 72 h; at 44.8 µM (top of the series) unless noted; also: nearly all actives have a fitted effect of over 60% in size
Procedure, shortened: (§2)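 Dose-response viability screen; 72 hr exposure at 37 degree celsius; CellTiter-Glo added, 10 min room temperature, luminescence read; RLUs scaled between no-cell and DMSO wells.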

[7] = tested on: HEK293T; assay: as above; details: MCC and control cell lines, CellTiter-Glo viability, 72 h; series mostly up to 44.8 µM
Procedure, shortened: as §2

[8] = tested on: NIH3T3; assay: as above; details: MCC and control cell lines, CellTiter-Glo viability, 72 h; at 44.8 µM (top of the series) unless noted
Procedure, shortened: as §2

[9] = tested on: C33A; assay: Primary qHTS to identify gynecologic anti-cancer compounds using libraries of approved drugs and bioactive compounds (AID 1345084); details: Gynecologic cancer cell panel viability, ATPlite luminescence, 48 h; series mostly up to 57.5 µM; also: nearly all actives have a fitted effect of over 55% in size
Procedure, shortened: (§3)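 In this quantitative HTS, cell killing is estimated from loss of ATP-dependent luciferase light. Cells see five compound concentrations over a 48 h exposure.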

[10] = tested on: CAOV3; assay: as above; details: Gynecologic cancer cell panel viability, ATPlite luminescence, 48 h; series mostly up to 57.5 µM
Procedure, shortened: as §3

[11] = tested on: CASKI; assay: as above; details: Gynecologic cancer cell panel viability, ATPlite luminescence, 48 h; series mostly up to 57.5 µM
Procedure, shortened: as §3

[12] = tested on: Es-2; assay: as above; details: Gynecologic cancer cell panel viability, ATPlite luminescence, 48 h; series mostly up to 57.5 µM
Procedure, shortened: as §3

[13] = tested on: HeLa; assay: as above; details: Gynecologic cancer cell panel viability, ATPlite luminescence, 48 h; series mostly up to 57.5 µM
Procedure, shortened: as §3

C/C=C/C1=CC2=C(CO1)C(=O)[C@](C)(O)[C@H](OC(=O)c1c(O)cc(OC)c(O)c1C)C2
max response [1]: 2.48% | outcome [2]: inactive | outcome [3]: inactive | outcome [4]: inactive | outcome [5]: inactive | outcome [6]: inactive [at 17.4 µM] | Potency [7]: inactive | outcome [8]: inactive [at 17.4 µM] | Potency [9]: inactive | Potency [10]: inactive | Potency [11]: inactive | Potency [12]: inactive | Potency [13]: inactive

N#Cc1ccnc(N2C(=O)CC[C@H]2C(=O)N(c2cncc(F)c2)[C@H](C(=O)NC2CC(F)(F)C2)c2ccccc2Cl)c1
max response [1]: -10.6% | Potency [2]: 3.31 µM (active) | max response [2]: -9.11% | Potency [3]: 23.4 µM (active) | max response [3]: -27% | max response [4]: 1.75% | max response [5]: -4.58% | Potency [9]: inactive | Potency [10]: inactive | Potency [11]: inactive | Potency [12]: inactive | Potency [13]: inactive

O=C(CCCCc1ccc2ccccc2c1)C(F)(F)F
max response [1]: 3.49% | outcome [2]: inactive | outcome [3]: inactive | max response [4]: 2.37% | outcome [5]: inactive | outcome [6]: inactive [at 92 µM] | Potency [7]: inactive | outcome [8]: inactive [at 92 µM] | Potency [9]: inactive | Potency [10]: inactive | Potency [11]: inactive | Potency [12]: inactive | Potency [13]: inactive

CC(CCC1C(C(=O)O)=CC(=O)CC1(C)C)O[C@@H]1O[C@H](CO)[C@@H](O)[C@H](O)[C@H]1O (stereo not given in full)
max response [1]: 1.37% | outcome [2]: inactive | outcome [3]: inactive | outcome [4]: inactive | outcome [5]: inactive | outcome [6]: inactive | Potency [7]: inactive | outcome [8]: inactive | Potency [9]: inactive | Potency [10]: inactive | Potency [11]: inactive | Potency [12]: inactive | Potency [13]: inactive

COc1cccc(-c2ccc([C@@H](Oc3cc(-c4ccc(C[C@H](N)C(=O)O)cc4)nc(N)n3)C(F)(F)F)cc2)c1
outcome [1]: inactive | outcome [2]: inactive | outcome [3]: inactive | outcome [4]: inactive | outcome [5]: inactive | outcome [6]: inactive | Potency [7]: inactive | outcome [8]: inactive | Potency [9]: inactive | Potency [10]: inactive | Potency [11]: inactive | Potency [12]: inactive | Potency [13]: inactive

COc1ccc2cc(OCC3(C(=O)O)CN(C(=O)c4ccc(F)cc4)C3)ccc2c1
outcome [1]: inactive | outcome [2]: inactive | outcome [3]: inactive | max response [4]: 1.45% | outcome [5]: inactive | outcome [6]: inactive | Potency [7]: inactive | outcome [8]: inactive | Potency [9]: inactive | Potency [10]: inactive | Potency [11]: inactive | Potency [12]: inactive | Potency [13]: inactive

CC(=O)O[C@@H]1C[C@]2(C)[C@@]3(CCC4[C@@]5(C)CC[C@H](O[C@@H]6O[C@H](C(=O)O)[C@@H](O)[C@H](O[C@@H]7O[C@H](CO)[C@H](O)[C@H](O)[C@H]7O[C@@H]7O[C@@H](C)[C@H](O)[C@@H](O)[C@H]7O[C@@H]7OC[C@](O)(CO)[C@H]7O)[C@H]6O[C@@H]6O[C@H](CO)[C@H](O)[C@H](O)[C@H]6O)C(C)(C)C5CC[C@]42C)O[C@@H](O)[C@]12C3CC(C)(C)[C@@H](OC(=O)/C=C/c1ccc(O)c(O)c1)[C@@H]2OC(=O)/C=C/c1ccccc1 (stereo not given in full)
max response [1]: 3.23% | outcome [2]: inactive | outcome [3]: inactive | outcome [4]: inactive | outcome [5]: inactive | outcome [6]: inactive [at 9.27 µM] | outcome [7]: inactive [at 9.27 µM] | outcome [8]: inactive [at 9.27 µM] | activity change, negative = cytotoxicity [9]: 8.85% [at 6.55 µM] | activity change, negative = cytotoxicity [10]: 0.993% [at 6.55 µM] | activity change, negative = cytotoxicity [11]: 8% [at 6.55 µM] | activity change, negative = cytotoxicity [12]: -3.99% [at 6.55 µM] | activity change, negative = cytotoxicity [13]: 2.04% [at 6.55 µM]

COC(=O)[C@@]1(O)C=CC[C@@H]2[C@@]3(C)C[C@@H](c4ccoc4)OC(=O)[C@H]3CC[C@]21C
outcome [1]: inactive | outcome [2]: inactive | outcome [3]: inactive | max response [4]: 0.0207% | outcome [5]: inactive | outcome [6]: inactive | Potency [7]: inactive | outcome [8]: inactive | Potency [9]: inactive | Potency [10]: inactive | Potency [11]: inactive | Potency [12]: inactive | Potency [13]: inactive

CC1OC(OC2C(C)OC(OC3C(OC(=O)/C=C/c4ccc(O)cc4)C(CO)OC(OC4(COC(=O)/C=C/c5ccc(O)cc5)OC(CO)C(O)C4O)C3OC3OCC(O)(CO)C3O)C(O)C2O)C(O)C(O)C1O (stereo not given)
max response [1]: -0.0903% | outcome [2]: inactive | outcome [3]: inactive | max response [4]: 4.29% | outcome [5]: inactive | outcome [6]: inactive [at 9.27 µM] | outcome [7]: inactive [at 9.27 µM] | outcome [8]: inactive [at 9.27 µM] | activity change, negative = cytotoxicity [9]: 4.08% [at 11.6 µM] | activity change, negative = cytotoxicity [10]: -2.97% [at 11.6 µM] | activity change, negative = cytotoxicity [11]: 10% [at 11.6 µM] | activity change, negative = cytotoxicity [12]: -0.759% [at 11.6 µM] | activity change, negative = cytotoxicity [13]: -8.01% [at 11.6 µM]

Nc1ncnc2c1ncn2[C@H]1CCCO1
max response [1]: -0.0341% | outcome [2]: inactive | outcome [3]: inactive | outcome [4]: inactive | outcome [5]: inactive | outcome [6]: inactive | Potency [7]: inactive | outcome [8]: inactive | Potency [9]: inactive | Potency [10]: inactive | Potency [11]: inactive | Potency [12]: inactive | Potency [13]: inactive

CC(=O)NCCCCn1c2c(c3ccccc31)C(=O)NCC2
max response [1]: 4.55% | outcome [2]: inactive | outcome [3]: inactive | outcome [4]: inactive | outcome [5]: inactive | outcome [6]: inactive | Potency [7]: inactive | outcome [8]: inactive | Potency [9]: inactive | Potency [10]: inactive | Potency [11]: inactive | Potency [12]: inactive | Potency [13]: inactive

C=CC(C)(O)CC/C=C(/C)C(=O)OC1C(OC2OCC(OC3OC(CO)C(O)C(O)C3O)C(OC3OCC(O)C(OC4OC(C)C(O)C(O)C4O)C3O)C2O)COC(OC(=O)C23CCC(C)(C)CC2C2=CCC4C5(C)CCC(OC6OC(CO)C(OC7OC(CO)C(O)C(OC8OCC(O)C(O)C8O)C7O)C(O)C6O)C(C)(C)C5CCC4(C)C2(C)CC3O)C1O (stereo not given)
outcome [1]: inactive | outcome [2]: inactive | outcome [3]: inactive | max response [4]: -5.7% | outcome [5]: inactive | outcome [6]: inactive [at 4.96 µM] | outcome [7]: inactive [at 4.96 µM] | outcome [8]: inactive [at 4.96 µM] | activity change, negative = cytotoxicity [9]: 1.13% [at 6.55 µM] | activity change, negative = cytotoxicity [10]: 6.96% [at 6.55 µM] | activity change, negative = cytotoxicity [11]: 8.91% [at 6.55 µM] | activity change, negative = cytotoxicity [12]: -0.338% [at 6.55 µM] | activity change, negative = cytotoxicity [13]: 1.37% [at 6.55 µM]
